Screening results: PubChem BioAssay, National Center for Advancing Translational Sciences (NCATS)
Tb PYK inh: qHTS of Trypanosoma Brucei Inhibitors | pyruvate kinase (Trypanosoma brucei), Q57TT1 | TbPYK enzyme, Kinase-Glo Plus ATP luminescence, 45 min | Potency, µM (top dose mostly 76.8 µM), for inactives: at the top dose activity, negative = inhibition, actives largely listed as inhibitors | 410,000 compounds, 0.12% hits | AID 624173, 2012; note: potency is the fitted concentration of half-maximal effect; % is set by controls: 0 for no effect and ±100 for the full control effect; nearly all actives have a fitted effect of over 50% in size
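In this concentration-response screen, enzyme-free wells defined baseline while DMSO plates tracked drift. Each reaction combined TbPYK, substrate, compound and 130 uM ADP for 45 min at room temperature. Kinase-Glo Plus luminescence gave the signal.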
RE007 growth inh: qHTS Assay for Inhibitors of the HIV-1 protein Vpr; S. pombe RE007 Vpr strain, BacTiter-Glo ATP luminescence, 24 h; Potency, µM (doses to about 92.2 µM), for inactives: top-dose activity change, negative = less growth, hits mostly inhibitors; 360,000 compounds, 0.21% hits; AID 651644, 2012; active = well fitted falling curve with a large enough effect; inconclusive = small, poorly fitted or top-dose-only effect; inactive = no such curve, though single readings can be large or run the other way; note: potency is the fitted concentration of half-maximal effect; % is set by controls: 0 for no effect and ±100 for the full control effect; nearly all actives have a fitted effect of over 50% in size
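Fission yeast strain RE007, carrying one chromosomally integrated HIV-1 vpr copy, was seeded at OD 0.01 in PMG+AL medium with 23 nL pinned compound. After 24 h at 30 °C and 99% humidity, viability was read by BacTiter-Glo luminescence.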
LmPK inh: qHTS Assay for Inhibitors of Leishmania Mexicana Pyruvate Kinase (LmPK) | Q27686 | purified LmPK, Kinase-Glo ATP luminescence, 1 h | Potency, µM (highest dose often 57.5 µM), inactives show at the highest dose activity change, negative = inhibition, usual class: inhibitors | 290,000 compounds, 0.37% hits; note: potency is the fitted concentration of half-maximal effect; % is set by controls: 0 for no effect and ±100 for the full control effect
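ATP generated from ADP (0.1 mM) and PEP (0.5 mM) by 0.1 nM LmPK over 1 h at room temperature (pH 7.2 imidazole buffer) was detected by coupled luciferase luminescence. Values were normalized to uninhibited and no-enzyme wells.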
Shiga inhibitor: A qHTS for Small Molecule Inhibitors of Shiga Toxin; AID 2315, 2010; 290,000 compounds, 9.2% hits; inhibition, % at 38.7 µM; Vero cells, Shiga toxin protein synthesis inhibition reporter; in the data active = inhibition mostly above about 28%, no sharp cut-off; inactive = mostly below about 43%; note: 0% is about no effect
CHX counter: Cycloheximide Counterscreen for Small Molecule Inhibitors of Shiga Toxin; 300,000 compounds, 12% hits; max response, %; cell reporter, cycloheximide protein synthesis inhibition counterscreen; in the data active = max response mostly above about 13%, no sharp cut-off; inactive = mostly below about 14%; note: read at 38.3 µM for the half of the compounds with a filed dose; 0% is about no effect
FBPA Giardia inh: qHTS Assay for Inhibitors of Fructose-1,6-bisphosphate Aldolase from Giardia Lamblia; Potency, µM (titrated, usually from 59.6 µM), inactives show at the highest dose activity, negative = inhibition, hits mostly inhibitors; A8B2U2; AID 2451, 2010; purified Giardia FBPA; 290,000 compounds, 0.71% hits; note: potency is the fitted concentration of half-maximal effect; % is set by controls: 0 for no effect and ±100 for the full control effect; nearly all actives have a fitted effect of over 55% in size
Target sequence (A8B2U2 whole entry, looked up): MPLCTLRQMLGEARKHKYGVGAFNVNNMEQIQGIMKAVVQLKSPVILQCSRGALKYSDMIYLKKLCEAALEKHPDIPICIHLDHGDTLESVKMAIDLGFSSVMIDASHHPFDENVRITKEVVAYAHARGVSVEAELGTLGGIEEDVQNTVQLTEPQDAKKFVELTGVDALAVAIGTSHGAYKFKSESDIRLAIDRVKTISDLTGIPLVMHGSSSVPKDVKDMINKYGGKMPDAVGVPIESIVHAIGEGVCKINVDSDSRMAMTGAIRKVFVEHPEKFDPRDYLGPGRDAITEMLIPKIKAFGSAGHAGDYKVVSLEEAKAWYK
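Giardia FBPA (40 nM reagent) was preincubated 10 min at RT with compound (up to 57.5 uM final), then substrate plus GAPDH/TPI/NAD/arsenate coupling system with diaphorase/resazurin was added; resorufin fluorescence (525/598 nm) was read after 20 min.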
* hit, by the source's call; [ ] = remark or other dose. The entries come from a sample that favours hits as a whole. Unless noted, calls come from the whole dose curve; as a rule, active = well fitted curve in the direction sought with a large enough effect; inconclusive = small, poorly fitted or top-dose-only effect, or another doubt; inactive = no such curve, though single readings can be large; an effect the other way counts as inactive or inconclusive.

How did Cc1cc(NC(=O)CSc2nnc(NCc3ccccc3)s2)no1 do in these assays?
Tb PYK inh: 5.4%; RE007 growth inh: -0.6%; LmPK inh: 11.0%; Shiga inhibitor: -3.5; CHX counter: -2.7; FBPA Giardia inh: 2.4%

What do the screens show for `CC[C@H](C)[C@H](NC(=O)[C@@H](NC(=O)[C@@H](NC(=O)[C@H](CCC(=O)O)NC(=O)[C@H](CCC(=O)O)NC(=O)[C@H](CCC(=O)O)NC(=O)[C@H](C)NC(=O)[C@@H](N)CC(C)C)C(C)C)C(C)C)C(=O)N[C@@H](CCCNC(=N)N)C(=O)N[C@@H](CO)C(=O)N[C@@H](C)C(=O)N[C@@H](CC(N)=O)C(=O)N[C@@H](Cc1ccccc1)C(=O)N[C@H](C(=O)N[C@@H](CC(=O)O)C(=O)N[C@@H](CC(N)=O)C(=O)O)[C@@H](C)O`?
Shiga inhibitor: -2.0; CHX counter: -1.6; FBPA Giardia inh: -1.9%

How did O=C(Nc1nnc(-c2ccc3c(c2)OCCO3)o1)C1CCCCC1 do in these assays?
Tb PYK inh: -5.3%; RE007 growth inh: 15.3%; LmPK inh: -4.6%[11.5 µM]; Shiga inhibitor: 130.7*; CHX counter: 43.5*; FBPA Giardia inh: 0.9%

Results for Cc1ccc2nc(SCC3CCCCO3)[nH]c2c1 (configuration not stated) ?
Tb PYK inh: -4.2%; RE007 growth inh: inactive; LmPK inh: -2.2%; Shiga inhibitor: 43.9*; CHX counter: 29.7*; FBPA Giardia inh: -7.4%

What do the screens show for `O=C(Nc1cc(Cl)ccc1N1CCOCC1)c1ccncc1`?
Tb PYK inh: 1.4%; RE007 growth inh: -14.2%

Results for CC(=O)c1ccc(NC(=O)CSc2ccc3nc(-c4ccccc4)cn3n2)cc1 ?
Tb PYK inh: -5.7%

How did C=CCNc1nc(-c2ccc3c(c2)OCCO3)cs1 do in these assays?
Tb PYK inh: 1.5%; RE007 growth inh: -5.0%

How did COc1ccccc1NC(=O)Nc1ccc(CC#N)cc1 do in these assays?
Tb PYK inh: 1.6%; RE007 growth inh: -4.5%; LmPK inh: -7.9%; Shiga inhibitor: 43.4*; CHX counter: 25.3*; FBPA Giardia inh: -3.4%

What do the screens show for `O=c1[nH]c(=S)[nH]c(O)c1N=Nc1ccc2c(c1)OCCO2`?
Tb PYK inh: inconclusive; RE007 growth inh: -4.9%; LmPK inh: inconclusive; Shiga inhibitor: 27.4*; CHX counter: 23.4*; FBPA Giardia inh: -18.8%

Results for C/C(=N\Nc1cc(C)nc(-c2ccccc2)n1)c1cccc([N+](=O)[O-])c1 ?
Tb PYK inh: -2.3%; RE007 growth inh: -2.1%; LmPK inh: 3.6%; Shiga inhibitor: 1.2; CHX counter: 4.8; FBPA Giardia inh: -8.4%

Results for O=C(Cc1ccccc1)N1CCc2[nH]nc(-c3ccccc3)c2C1 ?
Tb PYK inh: -0.3%; RE007 growth inh: -3.0%; LmPK inh: 3.3%; Shiga inhibitor: -3.2; CHX counter: -3.8; FBPA Giardia inh: 0.9%

How did COC(=O)C1(C)Nc2ccccc2C(=O)N1c1ccccc1OC (configuration not stated) do in these assays?
Tb PYK inh: -15.7%; RE007 growth inh: 14.7%; LmPK inh: -1.5%; Shiga inhibitor: -7.8; CHX counter: -1.9; FBPA Giardia inh: 4.4%

Results for N#C/C(=C/c1ccco1)c1nc2ccccc2s1 ?
Tb PYK inh: 5.6%; RE007 growth inh: -27.8%; LmPK inh: -24.1%; Shiga inhibitor: 118.6*; CHX counter: 94.4*; FBPA Giardia inh: -2.6%

Results for CCNC(=O)c1c(O)c2c([nH]c1=O)CCCC2 ?
Tb PYK inh: -6.0%; RE007 growth inh: 3.4%; LmPK inh: 3.1%; Shiga inhibitor: -1.4; CHX counter: 7.1; FBPA Giardia inh: 0.2%

What do the screens show for `O/N=C(/CCc1ccccc1)c1ccc2c(c1)OCCO2`?
Tb PYK inh: -7.9%; RE007 growth inh: 2.6%; LmPK inh: -16.8%; Shiga inhibitor: 75.2*; CHX counter: 37.5*; FBPA Giardia inh: -3.7%

How did CCOC(=O)C1CCCN(Cc2cc(=O)oc3cc(C)c(C)cc23)C1 (configuration not stated) do in these assays?
Tb PYK inh: -0.2%; RE007 growth inh: 3.2%; LmPK inh: 1.2%; Shiga inhibitor: 28.2; CHX counter: 37.0*; FBPA Giardia inh: -0.7%

Results for CCc1ccc(NC(=O)CCc2nnc3ccc(N4CCCC4)nn23)cc1 ?
Tb PYK inh: 0.2%; RE007 growth inh: -4.9%; LmPK inh: -1.3%; Shiga inhibitor: 3.1; CHX counter: -8.7

Results for O=C(COC(=O)C12CC3CC(CC(O)(C3)C1)C2)Nc1ccc(Br)cc1F ?
Tb PYK inh: -3.5%; RE007 growth inh: -1.4%
